# From PubChem
# KB-3-1 cytotox – kills parental KB-3-1 adenocarcinoma cells; KB-3-1 viability, CellTiter-Glo ATP luminescence, 72 h; 400,000 compounds, 1.4% hits; Potency, µM (doses to about 46.1 µM), actives largely listed as cytotoxic; AID 1347075; also: nearly all actives have a fitted effect of over 60% in size
#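 Using CellTiter-Glo luminescence, growth of non-resistant KB-3-1 adenocarcinoma cells is assessed 72 h after pin-tool compound addition at 37 °C. Normalized responses across the concentration series yield fitted curves.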
# SW480 rerep – induces DNA re-replication in SW480 colon adenocarcinoma cells. 340,000 compounds, 1.8% hits. AID 624297. SW480 DNA re-replication, Hoechst DNA content imaging, 48 h. Potency, µM (doses to about 46.1 µM), usual class: activators; also: nearly all actives have a fitted effect of over 55% in size
#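 Compounds, transferred as 23 nL by pin tool, were incubated with cells for 48 hr; DNA content per nucleus was then quantified by Hoechst staining and fluorescence plate imaging.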
# KB-V1 cytotox – kills drug-selected multidrug resistant KB-V1 cells; AID 1347076; Potency, µM (doses to about 46.1 µM), hits mostly cytotoxic; 400,000 compounds, 3.4% hits; KB-V1 MDR cells viability, CellTiter-Glo, 72 h; also: nearly all actives have a fitted effect of over 60% in size
#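 Drug-selected KB-V1 cells, grown in DMEM lacking phenol red with 10% FBS, receive compound titrations; after three days at 37 degrees C, surviving cell ATP is quantified by CellTiter-Glo luminescence and responses normalized and curve-fitted.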
# RGS4 inh – human RGS4 inhibition; AID 504845; Transcreener GDP fluorescence polarization, RGS4-accelerated GTP hydrolysis; Potency, µM (doses to about 114 µM), hits mostly inhibitors; 390,000 compounds, 0.039% hits; P49798; also: nearly all actives have a fitted effect of over 75% in size
# Target sequence (P49798 whole entry, looked up): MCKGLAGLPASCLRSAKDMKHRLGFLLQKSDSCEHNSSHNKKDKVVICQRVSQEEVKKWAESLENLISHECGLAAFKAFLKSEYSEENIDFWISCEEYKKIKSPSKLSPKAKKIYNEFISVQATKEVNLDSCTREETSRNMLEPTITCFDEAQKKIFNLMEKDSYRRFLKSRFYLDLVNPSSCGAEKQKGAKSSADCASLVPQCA
#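 MLSMR compounds (23 nl, pin-transferred) preincubated 10 min at room temperature with a 500nM (2x) first reagent, then RGS4 at 900nM (2x) plus Transcreener GDP mix added; fluorescence polarization (620/688 nm) read before and after 90 min at 30 °C.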
# MCF10A rerep – DNA re-replication induction in MCF 10a cells. MCF 10A DNA re-replication, Hoechst nuclear intensity, 48 h. Potency, µM (highest dose often 46.1 µM), usual class: activators. 350,000 compounds, 2.9% hits. AID 624296; also: nearly all actives have a fitted effect of over 50% in size
# TSG101-PTAP inh – blocks PTAP/TSG101 interaction to inhibit HIV-1 budding; Potency, µM (highest dose often 115 µM), usual class: inhibitors; Q99816; Fluorescence polarization, FITC-PTAP peptide / Tsg101 binding; 340,000 tested, under 10 active; active = well fitted inhibition curve with a large enough effect in the main read-out, with a control signal flat, not every such curve was filed as active; inconclusive = small, poorly fitted or top-dose-only effect, or effect the other way, or a change in a side signal; inactive = no such curve, though single readings can be large or run the other way
# Target sequence (Q99816 whole entry, looked up): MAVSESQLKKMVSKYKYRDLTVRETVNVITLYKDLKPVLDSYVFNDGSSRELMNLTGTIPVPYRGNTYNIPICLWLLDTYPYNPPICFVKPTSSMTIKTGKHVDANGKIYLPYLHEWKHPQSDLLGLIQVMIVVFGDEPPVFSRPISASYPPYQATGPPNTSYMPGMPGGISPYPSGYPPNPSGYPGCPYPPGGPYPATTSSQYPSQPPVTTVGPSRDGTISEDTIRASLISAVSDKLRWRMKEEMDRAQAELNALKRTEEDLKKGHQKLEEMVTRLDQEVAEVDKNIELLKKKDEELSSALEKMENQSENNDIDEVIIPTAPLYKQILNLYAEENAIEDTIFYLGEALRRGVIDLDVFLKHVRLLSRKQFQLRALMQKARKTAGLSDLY
#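 Fluorescence polarization binding of Tsg101 binding domain (10 uM final) to FITC-labeled PTAP peptide (50 nM final) in HEPES pH 7.5 buffer with NaCl, Tween 20, EDTA, TCEP. Compounds added before peptide; binding 20 min at RT.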
# Hits are given with their value; i = inactive; ? = inconclusive; nt = not tested or not shown; [ ] = another dose, or the depositor's remark. The list is not random: actives were taken first. Their share in the collection is about 6.6%. Unless noted, calls follow the shape of the dose curve; as a rule, active = well fitted curve in the direction sought with a large enough effect; inconclusive = small, poorly fitted or top-dose-only effect, or another doubt; inactive = no such curve, though single readings can be large; an effect the other way counts as inactive or inconclusive.
SMILES,KB-3-1 cytotox,SW480 rerep,KB-V1 cytotox,RGS4 inh,MCF10A rerep,TSG101-PTAP inh
COc1ccc(-c2cc(C(=O)NCC(c3ccccc3)N(C)C)c3ccccc3n2)cc1OC (configuration not stated),i,18µM,i,i,18µM,i
NC(=O)C1CCN(c2nnc(-c3ccc4c(c3)OCCCO4)s2)CC1,i,nt,i,nt,nt,nt
COc1cccc(Nc2nc3cc(C)ccc3nc2NS(=O)(=O)c2ccc(Cl)cc2)c1,?,nt,15µM,i,nt,nt
COc1ccccc1CCNC(=O)c1ccc(-c2nc(CSc3ccc(C)cc3)c(C)o2)cc1,i,nt,i,i,nt,nt
CCOC(=O)c1c(CN2CCN(C)CC2)n(C)c2cc(Br)c(OC)cc12,?,?,?,i,?,i
CCc1ccc(NC(=O)N(C2CCCCC2)C(C)c2cccnc2)cc1 (configuration not stated),i,i,20.6µM,i,i,i
CC1CN(C(=O)C2CCCC2)C(C)CN1C(=O)C1CCCC1 (configuration not stated),i,i,10µM,i,i,i
CC(C)CNC(=O)C(=O)Nc1ccc2c(c1)N(S(=O)(=O)c1cccs1)CCC2,i,i,i,i,i,i
Cc1cccc(-c2c3c(=O)n(C)c(=O)n(C)c3cn2-c2cc(N)c(Cl)cc2Cl)c1,nt,nt,nt,i,nt,nt
Cc1cc[n+](CC(=O)c2ccccc2)c2ccccc12,i,i,i,i,i,i
Cc1cc(C(=O)Cn2ncc(Cl)c(Cl)c2=O)c(C)n1CC(F)(F)F,?,5.8µM,?,i,2.6µM,i
COc1ccc(C(=O)N/N=C/c2sc3ccccc3c2O)cc1,7.3µM,5.2µM,?,i,?,?
Cc1oc2c(c1C(=O)Nc1ccccc1Br)C1=NCCN1C=N2,i,nt,i,i,nt,nt
COc1cccc(-c2nc3c(C#N)c[nH]n3c2NC2CCCC2)c1OC,i,nt,i,i,nt,nt
COc1ccc(COc2cc(-c3cccc(OC)c3)nc3ccc(NC(=O)c4cccnc4)cc23)cc1,?,?,?,i,?,i
COc1ccccc1NC(=O)c1ccccc1Oc1ccccc1,i,i,i,i,i,i
Cc1ccccc1NC(=O)c1c(C)oc2ccc(O)c(CN3CCCC(C)C3)c12 (configuration not stated),i,nt,?,i,nt,nt
CC/C(=N\NC(=O)c1c[nH]c2ccccc12)c1cccs1,i,i,16.4µM,i,i,i
COc1ccc2nc3n(c(=O)c2c1)-c1cc2ccccc2cc1C(=O)NC3Cc1ccccc1 (configuration not stated),12µM,nt,?,nt,nt,nt
COC(=O)C1=C(C)NC(=O)NC1c1ccc(N2CCC(c3ccccc3)=N2)cc1 (configuration not stated),i,2.06µM,?,?,5.17µM,i
Cc1csc2nc(COC(=O)c3ccccc3NC(=O)c3ccc(C(C)(C)C)cc3)cc(=O)n12,nt,nt,nt,i,nt,nt
O=C(NC1CCCCC1)C(c1ccncc1)N(Cc1ccc2c(c1)OCO2)C(=O)c1cnsn1 (configuration not stated),i,?,?,i,i,i
C/C=C(/C)C(=O)O[C@@H]1c2c(ccc3ccc(=O)oc23)O[C@@H]1C(C)(C)OC(=O)/C(C)=C\C,?,i[9.22 µM],6.5µM,i,?,i
Cc1ccc(NC(=S)Nc2ccc(OC(F)F)c(Cl)c2)cc1Cl,21µM,i,21µM,i,?,i
Cn1c(SCC(=O)N(Cc2ccccc2)C(C)(C)C)nc2ccccc21,i,?,21µM,i,?,i
SMILES,KB-3-1 cytotox,SW480 rerep,KB-V1 cytotox,RGS4 inh,MCF10A rerep,TSG101-PTAP inh
O=C(c1cc(Cl)c(=O)n(Cc2ccc(Cl)cc2)c1)N1CCOCC1,i,i,21µM,i,i,i
CSc1ccc(/C=C/c2ccc3cccc(O)c3n2)cc1,i,i,?,i,21µM,i
COC(=O)c1cc(C(=O)N2CCOCC2)cc([N+](=O)[O-])c1,i,i,i,i,i,i
Clc1ccc2nc(-c3ccc4c(c3)OCO4)cn2c1,?,23.1µM,?,i,?,i
COc1ccc(CN2[C@@H](CC(=O)O)c3ccccc3S2(=O)=O)cc1,i,i,?,i,i,i
COC(=O)c1ccc(OCCOCCOc2cccc3ccc(C)nc23)cc1,i,i,15µM,i,i,i
c1ccc2c(c1)oc1c(NCCN3CCOCC3)ncnc12,i,i,23µM,i,i,nt
CCOc1cc(S(=O)(=O)NCCCn2ccnc2)ccc1Cl,i,i,i,i,i,i
Clc1ccc2[nH]cc(-c3nnnn3-c3ccccc3)c2c1,18.4µM,i,16.4µM,i[11.4 µM],i,i
CCOC(=O)c1cccc(NC(=O)c2oc3c(c2C)-c2nn(CC)cc2CC3)c1,nt,nt,nt,i,nt,nt
C/C(=N\NC(=O)CSCc1ccc([N+](=O)[O-])cc1)c1ccccc1O,i,?,21µM,i,i,i
Cc1ccc(COc2ccc(-c3nnco3)cc2)cc1,i,i,i,i,i,i
CCc1ccccc1Nc1nn2c(=O)c3ccc(C(=O)NCc4ccc(C)cc4)cc3nc2s1,2.9µM,nt,i,i,nt,nt
O=C(Cc1cccs1)Nc1nnc(-c2ccccc2)s1,i,i,i,i,0.65µM,i
O=C(NCCOc1ccccc1)C1Nc2ccc(C(F)(F)F)cc2C2c3ccccc3CC12 (configuration not stated),?,i,i,i,?,i
O=C(O)c1ccccc1OC1=NS(=O)(=O)c2ccccc21,?,nt,i,nt,nt,nt
CN(C)c1nc(NNC(=O)c2ccccc2)nc(N(C)C)n1,i,i,8.2µM,i,i,i
COc1ccc(N2C3=C(CC4=C2CC(C)(C)CC4=O)C(=O)CC(C)(C)C3)cc1,?,i,i,?,i,i
Cc1cccc(N2CCN(C(=O)c3cc(S(=O)(=O)N4CCCC4)cn3C)CC2)c1C,i,15µM,i,i,8.2µM,i
O=C(OCn1ncc(Cl)c(Cl)c1=O)c1ccc(C(F)(F)F)cc1,7.31µM,6.51µM,6.51µM,i,6.51µM,i
COc1ccc(O)c(C(=O)CC(=O)c2ccccc2C)c1,?,20.6µM,?,i,?,i
Cc1cc(C)cc(-n2ccnc2SCC(=O)Nc2ccc(C)cc2C)c1,i,nt,i,i,nt,nt
